A selection: hits, their analogues and other compounds. The true share with any hit is near 1.4%.
HNF4A DNA FP – change in binding of human HNF4 alpha to DNA; P41235; HNF4a-FITC DNA binding, fluorescence polarization, 1 h; activity change, % at 10 µM; 360,000 tested, 0.3% active; in the data active means activity change above about 30%, passing the limit was not always enough
IDE cell activ – activators of human insulin-degrading enzyme in cells; 340,000 tested, 0.073% active; activation, % at 5.96 µM; HEK cells, FAbeta-B cleavage, fluorescence polarization; 0% vehicle, 100% cell-free pure enzyme wells;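 active means activation above the mean of all tested compounds plus 3 SD, set per screening campaign, cut at about 17% in these data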
IDE inh – inhibitors of human insulin-degrading enzyme in cells | P14735 | HEK cells, FAbetaB cleavage, fluorescence polarization | inhibition, % at 5.59 µM | 320,000 tested, 0.41% active | AID 434962;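 active means percent inhibition above the average of all tested compounds plus 3 SD, set per screening campaign, cut at about 16% in these data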;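 further: IDE supplied by intact live HEK cells; FP after avidin binding of uncleaved biotin substrate so inhibition keeps polarization high; 0% = DMSO wells and 100% = 60 µM reference IDE inhibitor Ii1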
TPT1 inh – blocks Candida albicans tRNA 2'-phosphotransferase; recombinant caTPT1, FP RNA substrate dephosphorylation; inhibition, % at 5 µM; 300,000 tested, 0.81% active; AID 1962;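 active means inhibition above the mean of all tested compounds plus 3 SD, set per screening campaign, cut at about 24% in these data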;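 further: plate controls were DMSO alone for no effect and ferristatin control at 100 nM for full effect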
CRFR2-BP ag – agonists of human CRF-binding protein/CRF-R2 receptor complex. HEK293 CRF-R2/CRF-BP, calcium dye fluorescence (FLIPR); percent of saturating CRF peptide response. activation, % at 13.2 µM. AID 588473. 350,000 tested, 0.46% active;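 active means activation of at least 50%, plus an integration ratio under a set limit after plate pattern correction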;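 further: plate controls were neutral control wells without compound for no effect and CRF at EC100 for full effect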
IDE cell inh cf – cellular human IDE inhibition, confirmation. shares compounds with IDE inh. HEK cells, FAbetaB cleavage, fluorescence polarization. inhibition, % at 5.59 µM. 1,200 tested, 51% active;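 active means mean inhibition across triplicate wells above the cutoff set by the earlier primary insulin-degrading enzyme screen, cut at about 16% in these data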;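 further: 0% = DMSO wells and 100% = 60 µM reference IDE inhibitor Ii1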
HEK cytotox – kills HEK cells in IDE inhibitor counter-screen. 1,200 tested, 28% active. shares compounds with IDE inh. inhibition, % at 5.59 µM. HEK293 cytotoxicity, ATP luminescence; in the data active means inhibition above about 22%;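 further: 0% = vehicle wells and 100% = reference cytotoxic drug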
* = called active by the depositor; · = not tested or not shown.

SMILES	HNF4A DNA FP	IDE cell activ	IDE inh	TPT1 inh	CRFR2-BP ag	IDE cell inh cf	HEK cytotox
CCOc1ccc(/C=C/C(O)=C2/C(=O)N(C)C3(C)CC2c2ccccc2O3)cc1OC (configuration not stated)	-1.4	-4.1	-2.9	2.7	3.1	·	·
CCOc1cc(Br)cc(/C=C2\SC(=Nc3ccccc3)NC2=O)c1O	2.9	-24.2	22.2*	2.6	2.0	27.3*	11.9
CCOc1cc(-c2nc3n(c(=O)c2C#N)CCS3)ccc1O	-0.7	-30.7	24.9*	4.2	-2.2	40.9*	15.2
O/C=c1\ccc2cccc3nc(C(F)(F)F)nc1c23	-25.9	-54.1	25.8*	-1.5	96.9*	103.1*	41.1*
CSc1ncccc1C(=O)OCC(=O)Nc1nc(C)c(Cl)cc1Cl	-0.4	4.6	1.9	·	-5.6	·	·
S=C(NCC1CCCO1)N1CCN(c2nc(-c3ccc(Cl)cc3)cs2)CC1 (configuration not stated)	2.1	-22.6	20.6*	4.2	2.0	12.0	54.4*
CCCN(Cc1nnc(-c2cccs2)o1)C(=O)c1cccc(S(=O)(=O)N2CCOCC2)c1	2.9	2.0	-2.1	·	0.1	·	·
COc1cc(S(=O)(=O)NC2CCCCC2C)ccc1F (configuration not stated)	2.9	-0.7	6.5	1.9	0.6	·	·
Cc1ccc(-c2ccccc2NC(=O)CS(=O)CC(=O)Nc2ccc(C)c(Cl)c2)o1 (configuration not stated)	-4.2	-8.2	26.0*	-33.6	-0.5	5.1	7.1
O=C(C(c1ccccc1)c1ccccc1)N(Cc1ccco1)C1CCS(=O)(=O)C1 (configuration not stated)	-1.4	-2.9	-2.4	0.4	0.0	·	·
CC(C)(C)C(=O)Nc1nnc(SCC(=O)NCc2cccs2)s1	-1.5	0.3	7.0	-5.0	1.5	·	·
CCOC(=O)C1=C(CSc2nc3c(cc2C#N)CCC3)OC(N)=C(C#N)C1c1ccccc1 (configuration not stated)	2.6	-7.9	17.4*	3.8	1.3	0.1	7.8
CCCCNc1c2c3c(cccc3n(C)c1=O)C(=O)c1ccccc1-2	-89.6	29.7*	103.2*	-7.7	239.2*	25.9*	31.5*
COc1ccc2c(CC(=O)OCC(=O)Nc3cccc(C)c3)coc2c1	-2.6	-1.4	-3.3	·	0.7	·	·
O=S(=O)(c1ccc(SCc2cccc(Cl)c2)nc1)N1CCCC1	-2.1	-17.9	16.5*	·	3.8	17.9*	7.6
Cc1cccc(N2CCN(C(=O)CCn3c(=O)[nH]c4ccsc4c3=O)CC2C)c1 (configuration not stated)	0.5	-13.6	23.8*	-2.7	-0.2	15.8	8.8
CC(=O)Nc1ccc(S(=O)(=O)N2CCN(C(=O)c3ncoc3-c3ccccc3)CC2)cc1	-2.8	-4.7	·	·	8.0	·	·
Nc1c(SCCC(=O)O)ccc2c1C(=O)c1ccccc1C2=O	3.8	-3.4	16.8*	-7.6	-8.0	11.4	13.8
O=C(NC1CCCC1)c1cccc(S(=O)(=O)N2CCOCC2)c1	2.0	4.6	-3.0	·	-0.3	·	·
COc1ccc(S(=O)(=O)N2CCOC23CCN(C(=O)c2ccccc2OC)CC3)cc1	0.8	4.5	8.0	0.3	-2.9	·	·
Cc1ccc(C(=O)N2CCN(c3ncnc4c(C)csc34)CC2)cc1	2.7	-4.5	18.6*	-2.8	5.0	7.2	17.3
COc1ccc(/C=C2\SC(N)=NC2=O)cc1Br	9.2	3.4	3.8	7.5	-0.5	·	·
N#C/C(=C\c1ccc(N2CCOCC2)cc1)c1ccccc1	-0.3	-2.0	5.4	3.4	2.3	·	·
O=S(=O)(Nc1ccncc1)c1cc(Cl)c(Cl)cc1Cl	-0.7	4.3	1.2	-1.2	-1.3	·	·
CCOC(=O)N1CCN(S(=O)(=O)N2CCCC(C(=O)NC(C)c3ccccc3)C2)CC1 (configuration not stated)	-0.8	-0.9	18.3*	1.4	-0.3	7.3	9.8

Screens deposited in PubChem BioAssay by several laboratories.
